Laboratory results: the supplement of paper PMC6555819

test system: RARg homodimer (NR concentration 270 nM); assay: PBM binding z-score (relative to random genomic background probes); higher = stronger binding; sequences stand for … in GC…GCGATTGACAGCGTAGAATGAAGG
Procedure, shortened: (§1)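 Regression normalization was applied to scanned fluorescence from custom Agilent 4×180K protein-binding microarrays. Before scanning, arrays were incubated 1 h with ligand-free nuclear receptor dimers, and binding was detected with antibodies against each partner (one per run). Binding z-scores use the random background probes as reference.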

Q: Which PBM binding z-score does the source give for ATACCAAGGTGATCGTGAGGTCGTGGATACTAAC here?
A: 0.919

Q: For TCATATAGGTAAACAGCTGAAAGTCCGTAAGTTA, which PBM binding z-score is on record?
A: 0.0863

Q: With TCCGCTAGGTCAACGATGGTCAGCTAATCTGCTA as the sequence, how does the PBM binding z-score read?
A: 4.83

Q: With ATCGCTAGGTAAAGATAGTTCAGTGAATGCAAAT as the sequence, how does the PBM binding z-score read?
A: 0.387

Q: With CCTCGGAGGACAACAGGAGGTCAGAGCTGCCAGA as the sequence, how does the PBM binding z-score read?
A: 2.98

Q: With CGTCCAAGGTCATAGGAGGTAAGTGAAGACAGAT as the sequence, how does the PBM binding z-score read?
A: 5.93

Q: For TCGAGAAGGTTACCAATGGGGCATTCAGCTTTCT, which PBM binding z-score is on record?
A: 1.19

Q: For CCTTACGGGTCACTGACGGGTTATAGCATTTGGA, which PBM binding z-score is on record?
A: 4.49

Q: CAAACTAGGTCAATGGTCAAAGTCGAGCCAACCA was tested. Which PBM binding z-score did it give?
A: 4.56

Q: How did the PBM binding z-score turn out when GCTAGTTGGTAAGTAAAAGGTCACACACCGGTCG was run?
A: 4.06

Q: For TAGCCTAGTTCATGGGCCAGTATACCACGCGAAC, which PBM binding z-score is on record?
A: 0.746

Q: How did the PBM binding z-score turn out when GCAGACAGGTGAAAAGCAGGTAACTCAGGGTGGC was run?
A: -0.088

Q: How did the PBM binding z-score turn out when CGAACTAGGTTATCCAGGACAGTGAATACATTGA was run?
A: 1.04

Q: How did the PBM binding z-score turn out when ATCTCTAGGTAACAAGTTCAGAGAAAGAGAGGAC was run?
A: 1.32

Q: Which PBM binding z-score does the source give for GCTTACGGGTCAAAGGTTATAGCGTGAATAGAAT here?
A: 4.52

Q: For ATACCAAGGTGATCGTGATGTCGTTGATACTAAC, which PBM binding z-score is on record?
A: 0.334

Q: How did the PBM binding z-score turn out when CCTAGCAGGACAGGGTCACTCAAGCATTTCGCTT was run?
A: 2.23

Q: TTAATGAGGTTATAAGATCAGGGAACGTTGCAAA was tested. Which PBM binding z-score did it give?
A: 1.01

test system: RXRa DBDmut IVT, anti-RXR (DBD mutation: RXRa K156A/R161A, NR concentration 90 nM); assay: as above
Procedure, shortened: as §1

Q: For TCTTGTAGATCAATAGAGGTCAAGAAAGTGCGCT, which PBM binding z-score is on record?
A: 0.858

Q: CCTTACGGGTCACTCCAGGTTATAACATCGGAGT was tested. Which PBM binding z-score did it give?
A: 1.31

Q: Which PBM binding z-score does the source give for TCTTGTAGATCAAAAGTTAAGAAAGCCGAAGCCT here?
A: 0.742

Q: For TAGCCTAGGTCATGCGGGCCAGTATGGTGTCGGC, which PBM binding z-score is on record?
A: 0.269

Q: For CGTCCAAGGTCAATGCTAGGTGAGTGAAAGCATT, which PBM binding z-score is on record?
A: 3.39

Q: Which PBM binding z-score does the source give for TAGCCTGGGTCATTGGGCCAGTATAGTACGCATC here?
A: 0.363

Q: How did the PBM binding z-score turn out when TCTTGTAGATCAACAGAAGGTTAAGAAAGATCGA was run?
A: 0.67

Q: Which PBM binding z-score does the source give for CGAACTAGGTCATCCAGGAAAGTGAATACATTGA here?
A: 2.23

Q: With ATCTCTAGGTAACTAAGTTCAGTGAATGCCGAAC as the sequence, how does the PBM binding z-score read?
A: 1.16

Q: With CCTGCTAGGTGAATGGTCAGCTAAAGCAGCTCGC as the sequence, how does the PBM binding z-score read?
A: -0.37

Q: For TCATATAGGTAAATGCTAGGTGGAAGTCCGATCT, which PBM binding z-score is on record?
A: 1.28

Q: With ACTAACAGGCCAAGTTTGGGTCACTCAAACAAAG as the sequence, how does the PBM binding z-score read?
A: 0.278

Q: Which PBM binding z-score does the source give for GCTAGTTGGTCAGTATAAGGTCACACACCGGTCG here?
A: 0.514

Q: For CGAACTAGGTAAGAACAGGACAGTGAAGGATGAT, which PBM binding z-score is on record?
A: -0.391

Q: CCGAGCAGGTTATGGGGCATTCAGGCAACGGTGA was tested. Which PBM binding z-score did it give?
A: -0.126

Q: How did the PBM binding z-score turn out when CCTACTGAGCCAAGGTCATTGATCAGTCAAAGCA was run?
A: 2.2

Q: Which PBM binding z-score does the source give for TCTACTAGGTCAACGATGGTCAGCTAATCTGCTA here?
A: 1.89

Q: For CCTTACGGGTCACGCCAGGTTATAGCATCGGAGT, which PBM binding z-score is on record?
A: 1.75

Q: For ACAGACAGGTGATGAAGGCAACTCAGGCTATCAT, which PBM binding z-score is on record?
A: -0.405

Q: With CCTAGTTGGTCAAGGGCACACACGCTATAGGTAC as the sequence, how does the PBM binding z-score read?
A: 0.232

Q: ACTAGCAGGCCAAATTTGGGTCACTCAAACAAAG was tested. Which PBM binding z-score did it give?
A: 0.0631

Q: CGTCCAAGGTCAATACTAGGTCAGTGAAAGCATT was tested. Which PBM binding z-score did it give?
A: 3.51

Q: ATACCAAGGTGATCGTGAGGTCGTGGATACTAAC was tested. Which PBM binding z-score did it give?
A: 0.217

Q: With TCATATAGGTAAACAGCTGAAAGTCCGTAAGTTA as the sequence, how does the PBM binding z-score read?
A: 1.64

Q: How did the PBM binding z-score turn out when TCCGCTAGGTCAACGATGGTCAGCTAATCTGCTA was run?
A: 1.1

Q: Which PBM binding z-score does the source give for ATCGCTAGGTAAAGATAGTTCAGTGAATGCAAAT here?
A: -0.61

Q: How did the PBM binding z-score turn out when CCTCGGAGGACAACAGGAGGTCAGAGCTGCCAGA was run?
A: 0.172

Q: Which PBM binding z-score does the source give for CGTCCAAGGTCATAGGAGGTAAGTGAAGACAGAT here?
A: 3.37

Q: TCGAGAAGGTTACCAATGGGGCATTCAGCTTTCT was tested. Which PBM binding z-score did it give?
A: 0.529

Q: How did the PBM binding z-score turn out when CCTTACGGGTCACTGACGGGTTATAGCATTTGGA was run?
A: 1.51

Q: With CAAACTAGGTCAATGGTCAAAGTCGAGCCAACCA as the sequence, how does the PBM binding z-score read?
A: 1.51

Q: How did the PBM binding z-score turn out when GCTAGTTGGTAAGTAAAAGGTCACACACCGGTCG was run?
A: 0.677

Q: How did the PBM binding z-score turn out when TAGCCTAGTTCATGGGCCAGTATACCACGCGAAC was run?
A: 1.37

Q: For GCAGACAGGTGAAAAGCAGGTAACTCAGGGTGGC, which PBM binding z-score is on record?
A: -0.616

Q: For CGAACTAGGTTATCCAGGACAGTGAATACATTGA, which PBM binding z-score is on record?
A: 0.958

Q: Which PBM binding z-score does the source give for ATCTCTAGGTAACAAGTTCAGAGAAAGAGAGGAC here?
A: 0.95

Q: Which PBM binding z-score does the source give for GCTTACGGGTCAAAGGTTATAGCGTGAATAGAAT here?
A: 2.22

Q: ATACCAAGGTGATCGTGATGTCGTTGATACTAAC was tested. Which PBM binding z-score did it give?
A: 0.0865

Q: For CCTAGCAGGACAGGGTCACTCAAGCATTTCGCTT, which PBM binding z-score is on record?
A: 1.06

Q: With TTAATGAGGTTATAAGATCAGGGAACGTTGCAAA as the sequence, how does the PBM binding z-score read?
A: 1.63
